Where “and” joins values, the source holds several entries; their conditions need not be identical. Equal values may be shown once. The campaign covered roughly 5,500 compounds. About 2,000 (36%) were called active. Inconclusive results (about 18%) are left out. Rule as the data show it: active = normalized growth mostly below about 0.91 (no sharp cut-off); inconclusive = no clear call, values can overlap the other calls; inactive = mostly above about 0.92. Some of the results follow.
Assay: chemical genetic growth profiling, strain panel (AID 1159580);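 also: tested at 20 µM; growth read once vehicle control cultures reached saturation at 30 °C; 1 = growth at the plate median or of vehicle wells; lower values mean less growth of the strain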
Details: S. cerevisiae deletion strains, growth OD

Measured: normalized growth

C=C1C(=O)O[C@@H]2C3O[C@]3(C)CC/C=C(\C)CC[C@@H]12 (stereo partly specified)
0.722 (active) and 0.968 (inactive): locus YHR030C, strain SLT2, stronger effect = lower value
inactive: locus YAL021C, strain ccr4, stronger effect = lower value 0.967 | locus YAL026C, strain drs2, stronger effect = lower value 0.914 | locus YAL030W, strain snc1, stronger effect = lower value 0.983 | locus YBL061C, strain skt5, stronger effect = lower value 1.01 | locus YBR009C, strain hhf1, stronger effect = lower value 0.977 | locus YBR021W, strain FUR4, stronger effect = lower value 1.06 | locus YBR023C, strain chs3, stronger effect = lower value 0.964 | locus YBR171W, strain sec66, stronger effect = lower value 0.975 | locus YBR229C, strain ROT2, stronger effect = lower value 0.941 | locus YBR231C, strain swc5, stronger effect = lower value 1.01 | locus YBR279W, strain paf1, stronger effect = lower value 0.948 | locus YCL011C, strain gbp2, stronger effect = lower value 0.978 | locus YCL016C, strain dcc1, stronger effect = lower value 0.946 | locus YCL069W, strain vba3, stronger effect = lower value 1 | locus YCR088W, strain abp1, stronger effect = lower value 0.983 | locus YDL005C, strain med2, stronger effect = lower value 0.989 | locus YDL040C, strain nat1, stronger effect = lower value 0.993 | locus YDL134C, strain PPH21, stronger effect = lower value 0.903 | locus YDL185W, strain tfp1, stronger effect = lower value 0.913 | locus YDR001C, strain nth1, stronger effect = lower value 0.997 | locus YDR069C, strain doa4, stronger effect = lower value 0.981 | locus YDR150W, strain NUM1, stronger effect = lower value 0.917 | locus YDR159W, strain sac3, stronger effect = lower value 1.02 | locus YDR195W, strain ref2 1.06 | locus YDR297W, strain sur2, stronger effect = lower value 0.998 | locus YDR334W, strain swr1, stronger effect = lower value 0.987 | locus YDR335W, strain msn5, stronger effect = lower value 0.976 | locus YEL003W, strain gim4, stronger effect = lower value 0.973 | locus YEL037C, strain rad23, stronger effect = lower value 0.992 | locus YEL061C, strain CIN8 (second series), stronger effect = lower value 1 | locus YER015W, strain faa2, stronger effect = lower value 0.993 | locus YER016W, strain bim1, stronger effect = lower value 0.997 | locus YER111C, strain swi4, stronger effect = lower value 0.992 | locus YER155C, strain BEM2 (second series), stronger effect = lower value 0.888 | locus YFR010W, strain ubp6, stronger effect = lower value 0.992 | locus YGL078C, strain dbp3, stronger effect = lower value 0.937 | locus YGL167C, strain pmr1, stronger effect = lower value 0.97 | locus YGL173C, strain kem1, stronger effect = lower value 0.956 | locus YGL227W, strain vid30, stronger effect = lower value 0.999 | locus YGL240W, strain doc1, stronger effect = lower value 0.962 | locus YGL253W, strain hxk2, stronger effect = lower value 0.963 | locus YGR252W, strain gcn5, stronger effect = lower value 0.771 | locus YHR013C, strain ard1, stronger effect = lower value 0.894 | locus YHR027C, strain rpn1, stronger effect = lower value 0.991 | locus YHR079C, strain IRE1, stronger effect = lower value 0.966 | locus YHR094C, strain hxt1, stronger effect = lower value 0.934 | locus YHR142W, strain chs7, stronger effect = lower value 0.962 | locus YHR200W, strain rpn10, stronger effect = lower value 0.924 | locus YIL125W, strain kgd1, stronger effect = lower value 0.937 | locus YJL092W, strain hpr5, stronger effect = lower value 0.987 | locus YJL095W, strain BCK1 (second series), stronger effect = lower value 0.976 | locus YJL115W, strain asf1, stronger effect = lower value 0.991 | locus YJL129C, strain trk1, stronger effect = lower value 1 | locus YJL134W, strain LCB3, stronger effect = lower value 0.943 | locus YJL154C, strain vps35, stronger effect = lower value 0.998 | locus YJL164C, strain tpk1, stronger effect = lower value 0.95 | locus YJL166W, strain qcr8, stronger effect = lower value 0.961 | locus YJL187C, strain SWE1, stronger effect = lower value 0.963 | locus YJR066W, strain TOR1, stronger effect = lower value 0.937
0.446 (active) and 0.99 (inactive): locus YJL095W, strain BCK1, stronger effect = lower value
active: locus YAL013W, strain DEP1, stronger effect = lower value 0.878 | locus YCL029C, strain bik1, stronger effect = lower value 0.905 | locus YDL035C, strain GPR1, stronger effect = lower value 0.838 | locus YDL074C, strain BRE1, stronger effect = lower value 0.671 | locus YDL101C, strain DUN1, stronger effect = lower value 0.87 | locus YDL192W, strain arf1, stronger effect = lower value 0.729 | locus YDR101C, strain arx1, stronger effect = lower value 0.864 | locus YDR137W, strain rgp1, stronger effect = lower value 0.556 | locus YDR162C, strain NBP2, stronger effect = lower value 0.455 | locus YDR318W, strain mcm21, stronger effect = lower value 0.739 | locus YDR388W, stronger effect = lower value 0.901 | locus YDR392W, strain spt3, stronger effect = lower value 0.532 | locus YDR502C, strain sam2, stronger effect = lower value 0.818 | locus YEL061C, strain CIN8, stronger effect = lower value 0.86 | locus YER110C, stronger effect = lower value 0.879 | locus YER155C, strain BEM2, stronger effect = lower value 0.798 | locus YER167W, strain BCK2, stronger effect = lower value 0.694 | locus YGL086W, strain mad1, stronger effect = lower value 0.792 | locus YGL248W, strain PDE1, stronger effect = lower value 0.879 | locus YGR078C, strain PAC10, stronger effect = lower value 0.695 | locus YGR135W, strain pre9, stronger effect = lower value 0.749 | locus YGR229C, strain SMI1, stronger effect = lower value 0.396 | locus YHR079C, strain IRE1 (second series), stronger effect = lower value 0.861 | locus YHR129C, strain ARP1, stronger effect = lower value 0.801 | locus YIL066C, strain RNR3, stronger effect = lower value 0.7 | locus YIL073C, strain SPO22, stronger effect = lower value 0.588 | locus YIR030C, strain dcg1, stronger effect = lower value 0.912 | locus YJL168C, strain set2, stronger effect = lower value 0.914 | locus YJL187C, strain SWE1 (second series), stronger effect = lower value 0.866 | locus YJR043C, strain POL32, stronger effect = lower value 0.752
